# Reference: ChEMBL document CHEMBL3988442, “University of Dundee, Small-Polar-MMV Screening Library” (2021)
# For some assays here: Results with a measured potency or affinity are listed apart.
# Legend:
# Parameters in all cases: scale not given: direction of the effect not stated beside the values
# [1] = molecular target: Protein translocase subunit SecA (Escherichia coli (strain K12)) (UniProt P10408); assay: Assay to Identify E. coli SecA ATPase Inhibitors; format: functional; details: 30 µM
# [2] = molecular target: T1, Ubiquitin-activating enzyme e1, putative (Leishmania donovani (strain BPK282A1)) (UniProt E9BSI1); assay: Leishmania donovani Ubiquitin Activating Enzyme (LdE1); format: functional; details: 30 µM
# T1 sequence (whole entry): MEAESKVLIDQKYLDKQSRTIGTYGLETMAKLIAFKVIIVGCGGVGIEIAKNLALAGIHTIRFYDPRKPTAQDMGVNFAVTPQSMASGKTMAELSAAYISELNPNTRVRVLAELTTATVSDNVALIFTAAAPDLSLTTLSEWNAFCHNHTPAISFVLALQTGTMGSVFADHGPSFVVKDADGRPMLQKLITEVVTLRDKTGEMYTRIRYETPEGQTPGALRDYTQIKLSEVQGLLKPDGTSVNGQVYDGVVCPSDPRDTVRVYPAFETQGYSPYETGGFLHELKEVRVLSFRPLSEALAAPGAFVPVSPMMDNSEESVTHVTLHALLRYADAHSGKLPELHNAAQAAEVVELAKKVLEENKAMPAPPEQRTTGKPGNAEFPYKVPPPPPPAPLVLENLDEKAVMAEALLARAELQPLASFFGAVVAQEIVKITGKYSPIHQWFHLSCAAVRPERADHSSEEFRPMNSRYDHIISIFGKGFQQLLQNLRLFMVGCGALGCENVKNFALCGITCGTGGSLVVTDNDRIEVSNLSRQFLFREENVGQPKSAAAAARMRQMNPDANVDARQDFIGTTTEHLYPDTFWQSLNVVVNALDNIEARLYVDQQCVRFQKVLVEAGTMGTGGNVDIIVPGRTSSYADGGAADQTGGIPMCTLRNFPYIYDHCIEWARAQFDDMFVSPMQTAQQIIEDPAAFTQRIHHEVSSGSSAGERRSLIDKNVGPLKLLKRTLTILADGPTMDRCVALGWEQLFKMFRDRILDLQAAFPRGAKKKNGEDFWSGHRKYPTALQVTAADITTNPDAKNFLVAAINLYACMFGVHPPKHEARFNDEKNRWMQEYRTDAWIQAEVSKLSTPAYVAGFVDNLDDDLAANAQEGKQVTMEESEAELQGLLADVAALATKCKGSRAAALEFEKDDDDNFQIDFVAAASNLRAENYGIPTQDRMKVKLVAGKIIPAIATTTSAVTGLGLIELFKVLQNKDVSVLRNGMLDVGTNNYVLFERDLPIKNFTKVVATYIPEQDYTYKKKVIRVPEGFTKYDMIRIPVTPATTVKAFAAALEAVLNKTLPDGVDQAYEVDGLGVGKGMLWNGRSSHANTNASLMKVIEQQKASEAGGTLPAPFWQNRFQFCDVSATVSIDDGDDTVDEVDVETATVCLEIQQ
# [3] = molecular target: AMP-activated protein kinase, AMPK (Homo sapiens) (UniProt P54646+O43741+P54619+Q9UGJ0+Q9Y478+Q13131+Q9UGI9); assay: AMP-dependent Kinase enzyme assay. An in vitro enzyme assay that detects ADP turnover that is directly proportional to AMPK activity. This uses naive AMPK that is activated during the assay with MK-8722; format: functional; details: 30 µM
# [4] = molecular target: Sialic acid-binding Ig-like lectin 9 (Homo sapiens) (UniProt Q9Y336); assay: Hs-Siglec9 ALPHAscreen SOP 20170721; details: 10 µM
# [5] = system: Trypanosoma cruzi; assay: Trypanosoma cruzi phosphomannomutase and mannose-1-phosphate guanylyltransferase assay; format: functional; details: 10 µM
# [6] = molecular target: T2, Arginase-2, mitochondrial (Homo sapiens) (UniProt P78540); assay: in vitro enzyme assay to detect the production of urea directly proportional to the activity of Arginase II; format: functional; details: 33.3 µM; also: in the data most compounds retested in dose-response had high values
# T2 sequence (whole entry): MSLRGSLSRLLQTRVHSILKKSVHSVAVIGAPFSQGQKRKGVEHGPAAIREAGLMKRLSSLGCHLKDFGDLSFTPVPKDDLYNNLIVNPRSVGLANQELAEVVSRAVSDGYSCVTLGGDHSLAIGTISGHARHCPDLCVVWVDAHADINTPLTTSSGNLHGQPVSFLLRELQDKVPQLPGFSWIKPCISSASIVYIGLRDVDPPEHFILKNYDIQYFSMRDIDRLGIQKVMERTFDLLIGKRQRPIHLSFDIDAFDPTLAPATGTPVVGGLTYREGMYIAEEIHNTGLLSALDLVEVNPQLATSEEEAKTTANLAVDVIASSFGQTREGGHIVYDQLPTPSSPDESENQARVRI
# [7] = molecular target: T3, Proteasome subunit beta (Trypanosoma cruzi) (UniProt O96673); assay: Trypanosoma cruzi proteasome chymotrypsin-like activity (TcProtChymo) assay.; also: in the data most compounds retested in dose-response had high values; format: functional; details: 9.37 µM
# T3 sequence (whole entry): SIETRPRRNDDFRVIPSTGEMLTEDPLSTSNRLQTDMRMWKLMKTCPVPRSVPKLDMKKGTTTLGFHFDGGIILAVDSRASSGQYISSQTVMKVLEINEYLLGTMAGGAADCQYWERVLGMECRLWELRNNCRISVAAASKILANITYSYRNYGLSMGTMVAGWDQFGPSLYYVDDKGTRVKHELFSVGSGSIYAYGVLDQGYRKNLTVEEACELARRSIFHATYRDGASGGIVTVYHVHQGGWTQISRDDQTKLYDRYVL
# [8] = organism: Homo sapiens; assay: To identify inhibition of the IFN signalling (Jak-Stat) pathway via expression of an eGFP reporter gene under the control of an IFN-stimulated response element (ISRE) containing MxA promoter.; format: functional; details: 30 µM
# [9] = molecular target: T4, Tyrosyl-tRNA synthetase, putative (Trypanosoma cruzi (strain CL Brener)) (UniProt Q4DSP6); assay: Trypanosoma cruzi tyrosyl tRNA synthetase (TcYRS) _High Tyrosine SOP; format: functional; details: 30 µM; also: in the data most compounds retested in dose-response had high values
# T4 sequence (whole entry): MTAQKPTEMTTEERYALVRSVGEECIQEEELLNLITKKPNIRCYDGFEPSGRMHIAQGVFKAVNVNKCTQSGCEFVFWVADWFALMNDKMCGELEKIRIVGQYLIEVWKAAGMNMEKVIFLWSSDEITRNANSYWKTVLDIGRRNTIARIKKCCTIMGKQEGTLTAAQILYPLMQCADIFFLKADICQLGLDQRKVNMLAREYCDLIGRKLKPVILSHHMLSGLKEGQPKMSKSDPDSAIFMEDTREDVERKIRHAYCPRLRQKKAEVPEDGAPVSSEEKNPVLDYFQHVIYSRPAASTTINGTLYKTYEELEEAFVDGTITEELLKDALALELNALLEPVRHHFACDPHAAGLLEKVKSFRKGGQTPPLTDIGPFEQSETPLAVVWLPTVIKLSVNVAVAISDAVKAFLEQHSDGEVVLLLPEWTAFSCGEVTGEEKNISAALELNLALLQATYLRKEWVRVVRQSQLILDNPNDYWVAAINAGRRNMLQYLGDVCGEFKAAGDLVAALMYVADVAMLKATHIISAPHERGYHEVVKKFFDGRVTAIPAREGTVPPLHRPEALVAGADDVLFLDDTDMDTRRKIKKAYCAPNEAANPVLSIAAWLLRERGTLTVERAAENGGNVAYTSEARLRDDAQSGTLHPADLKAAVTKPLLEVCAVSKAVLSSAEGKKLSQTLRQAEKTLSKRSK
# [10] = molecular target: T4, Tyrosyl-tRNA synthetase, putative (Trypanosoma cruzi (strain CL Brener)); assay: Trypanosoma cruzi tyrosyl tRNA synthetase (TcYRS) SOP; format: functional; details: 30 µM
# [11] = molecular target: Chromo domain-containing protein 1 (Saccharomyces cerevisiae (strain ATCC 204508 / S288c) (Baker's yeast)) (UniProt P32657); assay: ScCHD-1 Enzyme Inhibition Assay; format: functional; details: 30 µM; also: in the data most compounds retested in dose-response had high values
# Sequence of Chromo domain-containing protein 1 (Saccharomyces cerevisiae (strain ATCC 204508 / S288c) (Baker's yeast)) (P32657 whole entry, the tested form may be a part): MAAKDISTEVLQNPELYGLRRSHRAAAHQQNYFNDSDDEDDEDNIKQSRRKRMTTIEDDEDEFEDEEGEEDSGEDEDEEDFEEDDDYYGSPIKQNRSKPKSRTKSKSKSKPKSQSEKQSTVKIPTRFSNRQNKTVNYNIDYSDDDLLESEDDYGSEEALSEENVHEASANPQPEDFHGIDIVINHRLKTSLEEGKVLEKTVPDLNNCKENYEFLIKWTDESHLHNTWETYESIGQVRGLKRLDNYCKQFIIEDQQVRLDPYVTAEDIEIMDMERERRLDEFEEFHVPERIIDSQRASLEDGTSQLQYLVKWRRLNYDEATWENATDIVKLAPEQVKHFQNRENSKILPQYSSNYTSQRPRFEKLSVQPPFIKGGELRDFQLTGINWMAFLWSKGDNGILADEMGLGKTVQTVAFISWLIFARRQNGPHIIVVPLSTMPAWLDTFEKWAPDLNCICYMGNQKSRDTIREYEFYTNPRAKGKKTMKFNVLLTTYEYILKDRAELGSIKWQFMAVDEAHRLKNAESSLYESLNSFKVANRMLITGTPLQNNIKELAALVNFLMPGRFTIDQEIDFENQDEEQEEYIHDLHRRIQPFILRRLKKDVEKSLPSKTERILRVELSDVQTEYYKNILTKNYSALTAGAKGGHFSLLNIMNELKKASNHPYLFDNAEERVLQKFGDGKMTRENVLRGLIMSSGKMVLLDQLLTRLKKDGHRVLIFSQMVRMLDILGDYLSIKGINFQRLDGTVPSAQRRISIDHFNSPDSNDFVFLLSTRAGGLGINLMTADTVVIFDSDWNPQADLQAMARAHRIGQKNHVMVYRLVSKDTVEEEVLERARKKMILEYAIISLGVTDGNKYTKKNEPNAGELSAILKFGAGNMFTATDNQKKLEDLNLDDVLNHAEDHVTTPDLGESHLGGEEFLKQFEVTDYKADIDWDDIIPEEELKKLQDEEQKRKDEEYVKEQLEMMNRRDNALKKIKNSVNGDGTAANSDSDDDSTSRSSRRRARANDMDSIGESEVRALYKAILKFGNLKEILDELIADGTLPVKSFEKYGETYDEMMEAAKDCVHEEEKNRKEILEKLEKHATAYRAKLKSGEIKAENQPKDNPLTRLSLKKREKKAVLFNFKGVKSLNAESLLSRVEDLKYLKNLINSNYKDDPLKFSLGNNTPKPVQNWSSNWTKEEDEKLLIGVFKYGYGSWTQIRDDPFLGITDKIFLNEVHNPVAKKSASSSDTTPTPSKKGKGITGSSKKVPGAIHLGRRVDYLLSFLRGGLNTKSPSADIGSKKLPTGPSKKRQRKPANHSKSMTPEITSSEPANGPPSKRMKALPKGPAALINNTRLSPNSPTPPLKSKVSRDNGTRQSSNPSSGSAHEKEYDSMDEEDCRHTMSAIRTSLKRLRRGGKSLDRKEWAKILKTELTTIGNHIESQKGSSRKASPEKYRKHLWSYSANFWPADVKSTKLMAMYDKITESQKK
# Sequence of Protein translocase subunit SecA (Escherichia coli (strain K12)) (P10408 whole entry): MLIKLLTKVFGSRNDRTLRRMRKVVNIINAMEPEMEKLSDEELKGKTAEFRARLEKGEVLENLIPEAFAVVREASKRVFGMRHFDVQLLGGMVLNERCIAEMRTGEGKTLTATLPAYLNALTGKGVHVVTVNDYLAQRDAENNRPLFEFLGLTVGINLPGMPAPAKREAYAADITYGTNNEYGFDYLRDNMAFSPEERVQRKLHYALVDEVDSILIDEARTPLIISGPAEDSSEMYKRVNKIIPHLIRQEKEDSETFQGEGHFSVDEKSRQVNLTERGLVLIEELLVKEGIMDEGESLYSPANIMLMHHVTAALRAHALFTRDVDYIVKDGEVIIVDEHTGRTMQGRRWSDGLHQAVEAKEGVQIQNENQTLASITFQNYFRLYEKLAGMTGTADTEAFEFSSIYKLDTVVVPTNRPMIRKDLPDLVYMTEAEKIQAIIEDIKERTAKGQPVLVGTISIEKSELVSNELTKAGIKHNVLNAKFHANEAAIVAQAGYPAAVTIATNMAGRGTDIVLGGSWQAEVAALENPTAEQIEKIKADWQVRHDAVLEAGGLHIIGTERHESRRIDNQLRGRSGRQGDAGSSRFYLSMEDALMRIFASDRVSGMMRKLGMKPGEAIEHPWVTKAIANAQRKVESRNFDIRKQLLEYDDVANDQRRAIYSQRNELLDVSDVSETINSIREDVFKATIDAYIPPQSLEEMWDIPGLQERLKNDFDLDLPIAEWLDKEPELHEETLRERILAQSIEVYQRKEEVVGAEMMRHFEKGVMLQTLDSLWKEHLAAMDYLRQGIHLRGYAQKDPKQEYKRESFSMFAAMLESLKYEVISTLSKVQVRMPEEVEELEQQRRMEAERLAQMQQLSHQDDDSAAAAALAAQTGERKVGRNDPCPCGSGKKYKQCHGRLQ
# Sequence of Sialic acid-binding Ig-like lectin 9 (Homo sapiens) (Q9Y336 whole entry): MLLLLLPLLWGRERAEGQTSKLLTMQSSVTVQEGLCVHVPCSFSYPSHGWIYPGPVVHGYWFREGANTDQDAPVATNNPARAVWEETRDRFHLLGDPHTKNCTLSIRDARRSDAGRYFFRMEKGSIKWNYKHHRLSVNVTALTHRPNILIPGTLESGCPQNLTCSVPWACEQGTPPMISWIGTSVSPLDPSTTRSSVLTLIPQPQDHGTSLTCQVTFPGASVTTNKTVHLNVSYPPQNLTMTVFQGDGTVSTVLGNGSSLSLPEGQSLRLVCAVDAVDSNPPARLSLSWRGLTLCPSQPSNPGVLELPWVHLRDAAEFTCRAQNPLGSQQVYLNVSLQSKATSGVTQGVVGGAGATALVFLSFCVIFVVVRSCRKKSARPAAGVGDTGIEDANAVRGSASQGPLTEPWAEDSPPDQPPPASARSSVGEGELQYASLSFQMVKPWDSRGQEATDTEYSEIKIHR
Structure (SMILES),Percent Effect [1],Percent Effect [2],Percent Effect [3],Percent Effect [4],Percent Effect [5],Percent Effect [6],Percent Effect [7],Percent Effect [8],Percent Effect [9],Percent Effect [10],Percent Effect [11]
Cc1cnn(CC2CCCN2C(=O)c2cccc(CC#N)c2)c1 (stereo not given),-3.75%,2.53%,0.139%,-0.305%,8.03%,0%,-0.0819%,-5.56%,0.493%,1.27%,-2.19%
O=C(C[C@@H]1COC[C@H]2CN(Cc3ccc(F)cc3)C[C@@H]12)N1CCCCO1,-4.42%,6.67%,4.91%,6.17%,-2.36%,-0.176%,16.1%,19%,2.12%,7.69%,-5.03%
Cn1cc(CN2CCOC3(CCCN(C(=O)c4ccco4)C3)C2)cn1 (stereo not given),-4.16%,13%,-1.39%,4.5%,8.95%,-8.28%,5.49%,1.45%,3.23%,8.64%,-6.46%
CC(NC(=O)CCCOc1ccccc1Cl)c1ccncc1 (stereo not given),-5.33%,0%,2.41%,0.805%,-8.42%,-2.27%,6.39%,27.7%,-2.15%,2.5%,110%
NC(=O)c1ccc(N2CCCCC2)c(NC(=O)c2cc(Br)ccc2F)c1,-3.67%,7.79%,2.61%,8.24%,0.295%,-16.6%,14.8%,1.93%,4.3%,6.17%,24.8%
Cc1nccn1-c1cccc(C2CCCN(C3CCCCC3)C2)n1 (stereo not given),-7.63%,-4.05%,3.56%,-0.877%,2.17%,4.41%,14.8%,2.91%,22.6%,27.3%,-10.9%
Cc1nc(C2CCCN2C(=O)c2cnns2)no1 (stereo not given),-3.1%,13.2%,3.2%,4.23%,-0.564%,9.96%,12.9%,3.69%,5.39%,17.1%,-6.62%
O=C(c1ccc[nH]1)N1CCC(c2nccn2Cc2ccncc2)CC1,-3.39%,13.7%,-1.71%,5.74%,7.05%,14.1%,8.7%,11.4%,5.38%,10%,-6.61%
Cc1cc(C)c2cc(CNCc3ccccc3)c3nn(C)c(=O)n3c2c1,-8.18%,9.46%,-1.18%,8.69%,2.96%,-2.09%,10.3%,13.4%,4.3%,3.9%,-30.5%
Cc1ncsc1C(=O)NC1CCN(CC(=O)N(C)c2ccccc2)CC1,-6.03%,18.4%,-4.03%,6.55%,-0.654%,-0.719%,3.3%,1.23%,10.3%,18.5%,2.33%
